D1 potentiator: Potentiators of Human D1 Dopamine Receptor: qHTS | D(1A) dopamine receptor (Homo sapiens), P21728 | HEK293 TREx D1 cells, calcium flux, dopamine EC20 potentiation | potentiation, % at 10 µM | hit rate 0.036% among 360,000; in the data active = potentiation above about 30%
Target sequence (P21728 whole entry, looked up): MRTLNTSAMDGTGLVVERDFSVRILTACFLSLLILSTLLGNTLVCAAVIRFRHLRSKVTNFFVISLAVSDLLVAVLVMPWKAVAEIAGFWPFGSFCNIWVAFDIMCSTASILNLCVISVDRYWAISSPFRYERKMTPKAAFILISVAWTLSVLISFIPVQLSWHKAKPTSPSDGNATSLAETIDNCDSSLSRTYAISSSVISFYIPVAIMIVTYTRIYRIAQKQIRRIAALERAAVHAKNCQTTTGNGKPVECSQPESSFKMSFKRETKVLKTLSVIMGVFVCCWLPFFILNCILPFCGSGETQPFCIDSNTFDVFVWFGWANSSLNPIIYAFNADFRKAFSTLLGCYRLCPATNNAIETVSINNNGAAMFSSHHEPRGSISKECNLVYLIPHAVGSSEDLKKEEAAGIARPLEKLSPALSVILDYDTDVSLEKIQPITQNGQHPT
D1 antagonist: Antagonist of Human D 1 Dopamine Receptor: qHTS; activity change, negative = inhibition, % at 10 µM; D(1A) dopamine receptor (Homo sapiens), P21728; AID 504652, 2011; HEK293 TREx D1 cells, calcium flux, dopamine EC80; stronger effect = lower value; hit rate 3.2% among 360,000; in the data active = activity change below about -30%
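HEK293 T-REx cells expressing inducible, force-coupled D1 receptor; no-wash Ca dye, 30–90 min RT. Cmpd → 180 s read at 1 Hz → EC80 DA → 180 s read.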
D1 agonist: Allosteric Agonists of the Human D1 Dopamine Receptor: qHTS; HEK293 T-REx D1 cells, calcium flux, agonist mode; activation, % at 2 µM; hit rate 1% among 360,000; D(1A) dopamine receptor (Homo sapiens), P21728; in the data active = activation above about 30%
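Tetracycline-induced HEK293 TREx D1 cells, force-coupled to calcium signalling, were dye-loaded with a no-wash calcium kit. Compound was pin-added after a 10 s baseline. Fluorescence was read kinetically at 1 cycle/s for 180 s, with calcium rises flagged as agonism.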
D3 ag: qHTS of D3 Dopamine Receptor Agonist: qHTS | AID 652048, 2013 | D(3) dopamine receptor (Homo sapiens), P35462 | max activation, % | hit rate 0.58% among 410,000 | D3R DiscoveRx beta-arrestin cells, luminescence, 90 min; in the data active = max activation above about 30%
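Cells at 1500/well, incubated overnight, then treated with pinned compounds (dopamine as control) for 90 min at 37 degrees C. DiscoveRx reagent added for 30 - 60 minutes at room temperature; luminescence read.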
DRD3 antagonist: qHTS of D3 Dopamine Receptor Antagonist: qHTS. D(3) dopamine receptor (Homo sapiens), P35462. D3R cells, DiscoveRx beta-arrestin luminescence, antagonist mode; stronger effect = lower value. max response, negative = inhibition, %. hit rate 2.5% among 360,000; in the data active = max response below about -50%; inconclusive = no clear call, values can overlap the other calls
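Cells expressing the human receptor were seeded at 1500 cells/well, incubated overnight at 37 degrees C in 5% CO2, then exposed to library compounds with dopamine controls for 90 minutes at 37 degrees C before luminescent detection.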
A number is an active result; - = inactive; ? = inconclusive; . = not tested or not shown; ! = a repeat was not active. Sampled rows, rich in hits. Any-hit rate of the full collection: about 6%.

SMILES | D1 potentiator | D1 antagonist | D1 agonist | D3 ag | DRD3 antagonist
O=C(NCc1ccccc1)c1ccc2nnsc2c1 | - | - | - | - | -
Cc1ccc(S(=O)(=O)Nc2cc(C(=O)NCCN(C)C)ccc2N2CCCCC2)cc1 | - | - | - | - | -64
CN(C)CC/C=C1/c2ccccc2COc2ccc(CC(=O)O)cc21 | . | . | . | - | -
Cc1ccc2nc(-c3ccsc3)c(Nc3ccc(Cl)cc3)n2c1 | - | - | - | - | .
Cc1ccc(S(=O)(=O)N(C)C)cc1NC(=O)COC(=O)c1ccc2ccccc2n1 | - | -55 | - | - | -
CCNC(=O)c1ccc2c(c1)sc1nc(-c3cccc(OC)c3)cn12 | - | - | - | - | .
CC(C)(C)c1ccc(-c2n[nH]c(=S)n2Cc2ccccc2)cc1 | - | - | 91 | - | -
O=C(COc1cccc(Cl)c1)N1CCC(c2nc3ccccc3o2)CC1 | - | - | - | - | .
COC(=O)Cc1csc(NC(=O)CSc2nncn2C)n1 | . | . | . | - | -
CCc1nnc(NS(=O)(=O)c2ccc(NC(=S)NC(=O)c3ccc(Br)cc3)cc2)s1 | - | - | - | - | -65
COc1ccc(CC2=CC(=O)c3ccccc3C2=O)cc1 | - | - | - | - | -56
COc1ccc(-c2cc(=O)[nH]c(=S)[nH]2)cc1 | - | - | - | - | -50
CCOC(=O)c1ccccc1NC(=O)CC(C)CC(=O)O (stereo not drawn) | - | - | - | - | -
CCOC(=O)c1cnc2ccc(Cl)cc2c1Nc1ccc(S(=O)(=O)Nc2ncccn2)cc1 | - | - | - | - | -
COc1ccc(Cc2nc(-c3ccc(-n4cccc4)cc3)no2)cc1OC | - | -38.9 | 32.2 | - | -
O=c1[nH]c(-c2ccccn2)nc(C(F)(F)F)c1Br | - | - | - | - | -
Cc1ccc(S(=O)(=O)Cc2ccc(C(=O)N3CCN(c4cc(C)ccc4C)CC3)o2)cc1 | - | - | - | - | -
COc1cc([N+](=O)[O-])ccc1-c1ccc(/C=N\n2cnnc2)o1 | - | - | - | - | -
O=C(COc1ccccc1C(=O)NCc1ccccc1)Nc1ccccc1 | - | -35.3 | - | - | -
CCOc1ccccc1CNC(=O)c1oc2c(c1C)-c1[nH]ncc1CC2 | - | - | - | - | .
Cc1oc(=O)c(NC(=O)c2cccc(Cl)c2)cc1C(=O)c1ccccc1 | . | . | . | - | -62.8
CN(C)c1ccc(/C=C(\C#N)C(=O)Nc2nc3c(s2)CCN(Cc2ccccc2)C3)cc1 | - | - | 68.2 | - | ?
COc1ccc(CCN(C)CCCC(C#N)(c2ccc(OC)c(OC)c2)C(C)C)cc1OC (stereo not drawn) | . | . | . | . | -88
O=C1/C(=C/c2ccco2)Oc2c1ccc(O)c2CN1CCCCC1 | - | - | - | - | -
COc1ccc(CCNC(=O)c2ccc(CS(=O)(=O)c3ccc(C)cc3)o2)cc1OC | - | -31! | - | - | -
SMILES | D1 potentiator | D1 antagonist | D1 agonist | D3 ag | DRD3 antagonist
Cc1ccc(NC(=O)c2cc(-c3cccs3)nc3ccccc23)c(C)c1 | - | - | - | - | .
O=C(CN1CCCN(Cc2ccccc2Cl)S1(=O)=O)NCc1ccccc1 | - | - | - | - | .
Cc1ccc(CCNC(=O)C2CC(c3cccc(F)c3)=NO2)cc1 (stereo not drawn) | - | -62.2 | - | - | -
COC(=O)Nc1ncc(CN2CCc3ccccc3C2)s1 | - | - | - | - | -74
COC(=O)CN(c1cc(Cl)ccc1OC)S(=O)(=O)c1ccc(C)cc1 | - | - | - | - | -
C#CCOCCOCCOCCNc1nc(N2CCN(C(=O)CCCCCCCCCCNC(=O)[C@@H](CCC(=O)O)n3cc(CCCCCN)nn3)CC2)nc(N2CCN(C(=O)CCCCCCCCCCNC(=O)[C@@H](CCC(=O)O)n3cc(CCCCCN)nn3)CC2)n1 | - | -32 | - | - | -
Brc1ccc(-c2csc(N/N=C/c3ccco3)n2)cc1 | - | - | - | 30.1 | -
Cc1cn([C@H]2C[C@H](O)[C@@H](/C=C/C(=O)NCc3ccccc3)O2)c(=O)[nH]c1=O | . | . | . | - | -
Cn1c(CN2CCCC2)nc2cc(NS(=O)(=O)c3ccccc3)ccc21 | - | - | - | - | -79.7
CSc1cccc(NC(=S)Nc2cc(C)ccc2C)c1 | - | -40.2 | - | - | -
Cc1ccc(-n2ncc(C(=O)NCCN3CCCC3)c2C2CCN(C(=O)OC(C)(C)C)CC2)cc1C | - | - | - | - | .
Cc1cccc(NC(=O)c2ccc(-n3cccn3)c([N+](=O)[O-])c2)c1 | - | - | - | - | -
Cc1ccnc(N/C=C(/NC(=O)c2ccccc2)C(=O)NN)n1 | - | - | - | - | -
O=C1NC[C@H](Cc2ccccc2)N(CC2CCN(CCCCc3ccccc3)CC2)C1=O | . | . | . | - | -50
N#Cc1ccc(N)cc1OCCCN1CCCCC1 | . | . | . | - | -52
N#C/C(=C\c1cc([N+](=O)[O-])c(N2CCOCC2)cc1N1CCOCC1)c1nc2ccccc2[nH]1 | - | - | - | - | -79
CC1CCC/C(=C\c2ccc(O)cc2)C1=O (stereo not drawn) | . | . | . | - | -
O=C(Nc1nnc(N2CCCC2)s1)Nc1cc(F)ccc1F | - | - | - | - | .
O=C1/C(=C\c2ccco2)SC(=S)N1C1CCCCC1 | 34 | - | - | . | .
COc1ccc(OC)c(NC(=O)c2nnn(CC(=O)Nc3ccc(C(C)C)cc3)c2N)c1 | - | - | - | - | .
COc1ccc(OC)c(NC(=O)c2ccc3c(c2)c(C)c(C)n3Cc2ccc(F)cc2)c1 | - | - | - | - | .
CN(CCC(=O)Nc1ccc2c(c1)OCO2)Cc1ccccc1 | - | - | - | - | -73
O=C(Nc1c2c(nn1-c1ccc(Cl)cc1)CS(=O)(=O)C2)c1cccc(Cl)c1 | - | - | - | - | .
COc1ccc(-c2cc(C(=O)Oc3ccc(C#N)cc3)no2)cc1 | - | - | - | - | .
CCCCN(C)CCNC(=O)c1ccc(Cn2c(=O)[nH]c3cc(OC)c(OC)cc3c2=O)cc1 | - | - | - | - | .

High-throughput results: PubChem, National Center for Advancing Translational Sciences (NCATS)
